Results on 34 compounds are retold here after PubChem BioAssay (NCI).

This is part of a sample that, as a whole, favours compounds with a hit. Of some 83,000 tested, about 20% had one in any assay.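 Single-concentration screen, 48 h exposure, 96-well plates. Endpoint: percent growth. Below 10 = active.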 Unmarked numbers belong to inactive results. Calls of active or inactive are those of the source.

Assay in all cases: NCI-60 one-dose screen, 48 h (100 = growth as untreated, 0 = no growth, -100 = all killed)
Assay [1] concerns HCT-15 colon. Particulars: 10 µM unless noted.
Assay [2] deals with SNB-75 CNS. To be noted: 10 µM unless noted.
The subject of assay [3] is SNB-19 CNS. To be noted: 10 µM unless noted.
Assay [4] has as its system U251 CNS. Particulars: 10 µM unless noted.
In assay [5] the test system is PC-3 prostate. Particulars: 10 µM unless noted.
In assay [6] the test system is SK-MEL-5 melanoma. To be noted: 10 µM unless noted.
The subject of assay [7] is UACC-62 melanoma. Particulars: 10 µM unless noted.
Assay [8] has as its system LOX IMVI melanoma. To be noted: 10 µM.
In assay [9] the test system is SK-MEL-28 melanoma. Particulars: 10 µM unless noted.
For assay [10], the system named is HT29 colon. To be noted: 10 µM unless noted.

Consider `C/C(O)=C(/C=N\C(=S)Nc1ccc(S(=O)(=O)Nc2nccs2)cc1)C(=O)Nc1ccccc1C`, for which the growth is 102% in assay [1]; 89% in assay [2]; 92.7% in [3]; 84% in assay [4]; 84.9% in assay [5]; 93% in [6]. The growth in assay [7] was 81.8%; in assay [8], 92%; in assay [9] it was 110%.
With `OCc1cccnc1`, the growth in assay [1] is 92.4%; in assay [10], 107%; in assay [3], 96.8%; in assay [4] it was 91.8%; in assay [5], 94.7%; in [6] it was 116%. Moreover, the growth in assay [8] was 104%; in [9] it was 111%.
As for `Nc1c(O)c(S(=O)(=O)O)c(O)c2c1C(=O)c1ccccc1C2=O`, the growth was 15.9% in [1]; 14% in assay [10]; 26.2% in [3]; 20.2% in [4]; 23.8% in assay [5]; 5.72% (active) in assay [6]. The growth in [7] was 34.6%; in assay [9] it was 42.5%.
With `O=Cc1ccc(O)c(O)c1`, the growth in assay [1] was 103%; in [10], 105%; in [3], 86%; in assay [4], 102%; in assay [5], 82.9%; in assay [6], 95.3%. Besides, the growth is 98.2% in [7], 91.2% in assay [8] and 92.4% in assay [9].
For the compound `OCC1CCC(O)C(CO)N1` (stereo not drawn), the growth in assay [1] was 94.1%; in assay [10], 108%; in [4] it was 100%; in assay [5], 95%; in [7], 105%; in assay [8] it was 100%. Besides, the growth in assay [9] was 96.3%.
For `O=C1C=CC(=O)C2=C1CCCC2`, the growth in assay [1] was 92.4%; in assay [10], 109%; in [4], 95.5%; in assay [5], 82.7%; in assay [6], 97.5%; in assay [7], 85.5%. The growth in [9] is 108%.
For the compound `O=C(Nc1ccccc1)c1ccco1`, the growth is 105% in assay [1]; 100% in [10]; 107% in assay [3]; 96.1% in [4]; 100% in assay [5]; 104% in [6]. Further, the growth in assay [7] was 104%; in assay [8], 97.6%; in assay [9], 105%.
Consider `CN(CCCN(C)CCC1CCCCC1)CCC1CCCCC1`, for which the growth is 8.41% (active) in [1]; 3.68% (active) in assay [10]; 77.3% in assay [3]; 11.1% in [4]; 43.2% in assay [5]; -100% (active) in [6]. For the same compound, the growth in assay [8] is -4.45% (active); in assay [9], -84.9% (active).
With `C[n+]1c(/C=C\C=C\N2CCCCC2)sc2ccccc21`, the growth in [1] is 57.7%; in [10], 1.33% (active); in [3], 15.4%; in assay [4] it was 14.5%; in assay [5], 2.78% (active); in [6], -59.7% (active). Besides, the values for the growth in assay [7], in [8] and in [9] were 3.09% (active), 14.1% and 39.4%, respectively.
As to `CCOC(=O)/C(O)=C(\C=N\C(=S)Nc1ccc(Cl)c(Cl)c1)C(=O)OCC`, the growth in [1] is 89.3%; in [10], 92.8%; in assay [3] it was 104%; in assay [4], 98.2%; in assay [5] it was 86.9%; in [6], 91.7%. The growth in [7] is 88.4%; in assay [8], 92.9%; in assay [9], 109%.
With `CN1CCCN(C(c2ccccc2)c2ccc(Br)cc2)CC1` (stereo not drawn), the growth is 63.8% in assay [1]; 39.1% in assay [10]; 71.1% in assay [4]; 61.4% in [5]; 60.3% in assay [6]; 69.7% in assay [8]. For the same compound, in [9], the growth was 64.9%.
As to `COc1ccc2c(ccc[n+]2C)c1`, the growth in [1] is 93.5%; in assay [10] it was 93%; in assay [3], 101%; in assay [4], 96.7%; in assay [5], 119%; in [6], 103%. Besides, the growth in [7] is 95.5%; in assay [8], 105%; in assay [9], 111%.
`c1ccc2[nH]c(Cc3nc4ccccc4[nH]3)nc2c1`: the growth is 107% in [1]; 112% in assay [10]; 130% in assay [3]; 106% in [4]; 93.7% in assay [5]; 104% in assay [6]. For the same compound, the figures for the growth in assay [7], in assay [8] and in assay [9] were 105%, 109% and 94.3%, respectively.
Consider `COc1ccc(C(=O)/C(=N/Nc2ccccc2)c2ccc(OC)cc2)cc1`, for which the growth in assay [1] was 76.1%; in [10], 80.5%; in assay [3] it was 100%; in assay [4] it was 92.4%; in assay [5], 78.2%; in assay [6], 98.1%. In addition, the growth in assay [7] is 79.2%; in [9], 111%.
Take `COc1cc(N)c2ncccc2c1Cl`: the growth in [1] is 90.5%; in [10], 91.1%; in [3], 98.8%; in assay [4], 101%; in assay [5] it was 93.3%; in assay [6], 96.4%. Moreover, the growth in [7] is 86.7%; in [8] it was 104%; in assay [9] it was 121%.
With `COc1ccc(C2CCCCC2=O)cc1` (stereo not drawn), the growth in [1] is 98.6%; in [10], 108%; in assay [3], 111%; in [4], 99%; in assay [5], 95.4%; in assay [6], 110%. Besides, the growth in [7] was 110%; in [8] it was 96.6%; in [9], 111%.
As for `Cn1c2ccccc2c2nnc(NCCCCO)nc21`, the growth was 88.9% in assay [1]; 102% in assay [10]; 94.7% in [3]; 103% in assay [4]; 100% in [5]; 94.4% in assay [6]. Besides, the figures for the growth in assay [7], in assay [8] and in assay [9] were 103%, 89.1% and 109%, respectively.
For `CC(C)(C)[Si](C)(C)OCC1OC(n2cnc3c(N)ncnc32)CC1OS(C)(=O)=O` (stereo not drawn), the growth in assay [1] was 115%; in assay [10], 108%; in assay [3] it was 108%; in assay [4], 91.7%; in [5] it was 103%; in [6], 98.5%. Besides, the growth is 90.4% in assay [7], 95.4% in [8] and 105% in [9].
Turning to `Cc1cc2nc(C)c(C)nc2cc1C`, the growth is 107% in [1]; 108% in [10]; 111% in [3]; 98.3% in assay [4]; 81.4% in assay [5]; 95.3% in assay [6]. The growth in [7] was 99.5%; in assay [8], 97.2%; in assay [9] it was 110%.
As to `Nc1ccc2ccccc2c1-c1c(N)ccc2ccccc12`, the growth in assay [1] is 30.7%; in assay [2], 42.7%; in assay [3], 44.1%; in assay [4], 21.5%; in assay [5], 31.2%; in assay [6] it was 25.5%. Further, the growth in assay [7] was 24.9%; in [8], 36.8%; in assay [9], 56.4%.
Regarding `C1Cc2onc(-c3noc4c3CCC4)c2C1`, the growth was 105% in assay [1]; 104% in assay [10]; 98.8% in assay [3]; 106% in assay [4]; 103% in assay [5]; 102% in assay [6]. Further, the growth is 96.5% in [7] and 111% in assay [9].
On to `CS(=O)(=O)c1ccc(/C=C\C(=O)O)cc1`, for which the growth was 96.1% in assay [1]; 104% in assay [10]; 102% in assay [3]; 104% in assay [4]; 98.1% in assay [5]; 99.5% in [6]. The growth in [7] was 111%; in [8], 98%; in assay [9], 105%.
Take `Cc1ccc(NC(=S)N2CCOCC2)cc1C`: the growth is 86.2% in assay [1]; 114% in [10]; 94.5% in assay [3]; 104% in assay [5]; 96.5% in assay [6]; 94% in assay [7]. Also, the growth is 82.3% in assay [8] and 111% in [9].
`Cc1ccc(NCN2C(=O)c3ccccc3C2=O)c(C)n1`: the growth in [1] was 115%; in assay [2] it was 116%; in assay [3], 113%; in [4] it was 103%; in assay [5], 101%; in assay [6] it was 100%. In addition, the growth was 109% in [7], 104% in assay [8] and 116% in [9].
For the compound `NC(CSSCC(N)C(=O)O)C(=O)O` (stereo not drawn), the growth in assay [1] is 34.5%; in assay [2] it was -3.17% (active); in assay [3], -6.03% (active); in [4] it was 27%; in assay [5], 27.3%; in [7], -19.3% (active). The figures for the growth in assay [8] and in assay [9] were 18.2% and 18.5%, respectively.
As for `Nc1ccc(F)cc1F`, the growth in [1] is 108%; in assay [2], 97.1%; in assay [3], 109%; in assay [4], 106%; in assay [5] it was 89.1%; in assay [7] it was 100%. Also, the growth in assay [9] was 92.7%.
For `CCCCCCCCCCC(=O)CCCCCCCCCC`, the growth in [1] was 99.7%; in assay [2], 95.9%; in assay [3], 109%; in assay [4], 101%; in assay [5] it was 97.8%; in assay [6], 102%. In addition, the growth was 105% in assay [7] and 106% in assay [9].
For `CC(=O)NC(CCc1ccc(Cl)c(Cl)c1)c1cccc(O)c(=O)c1` (stereo not drawn), the growth in assay [1] was 29.9%; in assay [2], 18.7%; in assay [3], 23.7%; in [4], 13.7%; in assay [6] it was -31.8% (active); in assay [7], -57.7% (active). The growth in assay [8] is -2.69% (active); in [9], 19.5%.
`CC1(C)CC(=O)C=C(N)C1`: the growth in assay [1] is 102%; in assay [2], 76.1%; in assay [3] it was 105%; in [4] it was 98.8%; in assay [5] it was 93%; in [6], 131%. In addition, the growth in assay [7] is 98.5%; in assay [8], 98.1%; in assay [9], 104%.
As for `COC1C(=O)CCC2(CO2)C1(O)C1(C)OC1CCC(C)C` (stereo not drawn), the growth in assay [1] was 56.4%; in assay [2], 77.5%; in assay [3], 51.5%; in [4], 42.3%; in assay [5], 74.6%; in assay [6], 64.6%. For the same compound, in assay [8], the growth is 50.3%.
For `CCCCNC(=O)c1ccc(OCC)cc1`, the growth in assay [1] was 105%; in [2], 102%; in assay [3], 105%; in assay [4] it was 99.1%; in assay [5], 90.9%; in assay [6], 103%. The growth is 98.2% in [7], 95.2% in assay [8] and 101% in assay [9].
Consider `Nc1ncnc(Nc2ccc(C(F)(F)F)cc2)n1`, for which the growth in assay [1] is 103%; in assay [2] it was 87.5%; in assay [3] it was 98.8%; in assay [4], 94.2%; in [5], 89.6%; in [8], 100%. Further, the growth in assay [9] is 104%.
For the compound `S=CN1CCCCC1`, the growth in assay [1] was 99.9%; in [3], 109%; in assay [4], 89.1%; in [5], 99.3%; in assay [6], 104%; in assay [7], 106%. In addition, the growth was 99% in assay [8] and 103% in assay [9].
On to `CC(=O)N(CCCCCCN(C(C)=O)C(C)=O)C(C)=O`, for which the growth in assay [1] was 107% [100 µM]; in [2], 87.9% [100 µM]; in assay [3] it was 99.2% [100 µM]; in assay [4], 107% [100 µM]; in assay [5] it was 104% [100 µM]; in [6] it was 104% [100 µM]. For the same compound, the growth in assay [7] was 97% [100 µM]; in assay [9], 105% [100 µM].
